Laboratory results reported in the supplement of paper PMC11417369.
± gives the standard deviation of the averaged measurements. The full ranking holds about 25,000 sequences; the median of “ln(normalized median fluorescence intensity)” is about 10, and the highest 2% start at about 12. This excerpt belongs to a sample that is enriched for the highest values.

System: PfAP2-G AP2 domain (GST-tagged)
Assay: gcPBM binding intensity (ln(normalized median fluorescence intensity)); higher = stronger DNA binding
Outline: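 DNA-binding domains from P. falciparum, fused to GST and produced in E. coli, were put on an Agilent 4 × 180k double-stranded probe array for 1 h in 1× PBS holding 1% milk, 0.2 mg/ml BSA, 0.5% salmon testes DNA and 0.03% Triton X-100. Probes were primer-extended, 36 bp long and drawn from intergenic genomic regions, with negative controls included. After Alexa488 anti-GST antibody detection and a 488 nm scan, binding intensity was set as the highest Masliner-normalised natural-log median intensity across replicate spots of either probe orientation.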

Sequence | gcPBM binding intensity (ln)
TGTAAATAATATAATAGTACGCATATTTTTATTGAA [XGTACX_site284] | 11.4 ± 0.78
AATTATTTTATGAAAAGTACACATTGTTTTAATTCT [XGTACX_site4506] | 11.4 ± 0.98
TACATATTTTTTATGTGTACATATTTTTTATGTGTG [XGTACX_site444] | 11.5 ± 0.68
TTAAAAGAAAATAGGTGTACACATAATATATACATA [XGTACX_site7697] | 11.8 ± 1
ATAATGACTAAATTTAAACACACAAGGGGAGTTTAC [CACACA_site8209] | 9.725 ± 0.007
ACAAAATTTACAAAATGTACAAAGTATGTGTTTTAT [XGTACX_site6462] | 10.7 ± 0.36
TTTTACAAATGTTTTACACACACATAATTGTATCAA [CACACA_site4166] | 10.1 ± 0.13
TATTCATAATTTTAATGTACAAAATGGTTTGTAATA [XGTACX_site8493] | 10.6 ± 0.33
AAAGGTGTATATAATACACACGTGTGATTAAAATTG [CACACA_site8104] | 10.13 ± 0.064
GAAAACAAATATGTAGCACACATTCACATAATATAT [CACACA_site8731] | 9.97 ± 0.014
ATTTTTTTTTCTTGTACACACTATTTTATAATTTTA [CACACA_site6102] | 11.6 ± 0.93
TGAAAATAGTTAATTTGTACACAAAAATTAAGAAAA [XGTACX_site5794] | 11.2 ± 0.8
AAATTATATATGATGTGTACATAAATATATACACAT [XGTACX_site8761] | 11.4 ± 0.83
TATCCATTATTTAAAAGTACAAAAAACGATTTACAC [XGTACX_site2979] | 11.3 ± 0.8
CCATTTACAAAAAGGAGTACACAAATATATGTTTAA [XGTACX_site649] | 11.6 ± 0.93
TAAAGGTAGATATATTGTACATACACACCTATATAA [XGTACX_site6865] | 10.9 ± 0.45
ATATACATAATCTTCTTGCACTTTTTTTTTTTTTTT [GTGCAC_site9410] | 10.3 ± 0.22
TTTCATGTTTTAAAGTGTACATAAATATATTATATG [XGTACX_site3367] | 11.5 ± 0.89
TATAAATAAAAGTGTACACACATTAAAATCAAACGT [CACACA_site5316] | 11.7 ± 0.89
ATATATACATATGGGTGTACATATGCACATATATAT [XGTACX_site8437] | 11.3 ± 0.71
TAATAATAAATAAAATGTACATATGAACAAATAAGT [XGTACX_site6710] | 11.3 ± 0.61

Sequence | gcPBM binding intensity (ln)
TATATTATAGGTTGTGTACACATATTATATAGTACT [CACACA_site4583] | 11.6 ± 0.88
TATTTTTAAAATATAAGTAAAAAAATAATATAAACT [TGCATGCA_negctrl_site283] | 10.1 ± 0.11
AAATAAATAAGAAACGCATGCATATATAATATATAA [TGCATGCA_site326] | 9.83 ± 0.057
TGATAACCAAAAAGGGGTACATACACAAAAAAATAC [XGTACX_site1254] | 11.7 ± 0.91
ATTTTTTAAATGAGGCGTACACAAAAATATAATTAC [XGTACX_site7087] | 11.7 ± 1.1
TAATAAATAAAATAGAGTACAGGGATTTCATTAAAT [XGTACX_site8979] | 11.4 ± 0.82
AAATTTATATATAGTTGTACAAAAATATGTTTCGTA [XGTACX_site4801] | 11.2 ± 0.57
AAAAAAAAAAAACATACACACATACATACAGATATA [CACACA_site4681] | 9.94 ± 0.13
TTTTTTTTTTTTTTTTGTACATAATTATATATTTAC [XGTACX_site7540] | 10.9 ± 1
TTTTTTTTAGTATGAACACACATATATATTATAAAA [CACACA_site2935] | 10.1 ± 0.25
TATATATATTTATGTACACACATATATACCTTTCAT [CACACA_site5479] | 11.4 ± 0.86
AAAAGAAAAGAGAGGAGTACAAAATATAATTATCTA [XGTACX_site5172] | 11.3 ± 0.76
ATAAAATAATTAATGGGTACATAATTAAATAAAGAG [XGTACX_site3309] | 11.3 ± 0.66
TCATTTTAAGGAAAAAGTACAAAATAATATGTTCCT [XGTACX_site1903] | 11 ± 0.65
TTTTATGAAAAATGGCTTATCTGTAAAGAAGTGGAG [CACACA_negctrl_site1586] | 10.3 ± 0.36
TGTTGTATTGAAGCTAAAAAATGAGGCAAAAAAAAA [CACACA_negctrl_site1189] | 10.2 ± 0.26
TAGTATTAAAATATTTGTACTTATATGTATTATATA [XGTACX_site538] | 11 ± 0.69
ACCATACATACATACACACACACACGCATATTTATA [CACACA_site7386] | 10.4 ± 0.28
ATAAGTAATATAATATGTACATATATATATATATAT [XGTACX_site3818] | 11.2 ± 0.5
TACAAAAAATTATGGAGTACATATATAATATACAAT [XGTACX_site1004] | 11.5 ± 0.88
AATGTTTATTTTGTTTGTACATAAAATGAATAAAAT [XGTACX_site1456] | 11.1 ± 0.77

Sequence | gcPBM binding intensity (ln)
TTTATTGAACGTACACATATATATATGTATATATTT [TGCATGCA_negctrl_site141] | 11.3 ± 0.88
TCATAGTATAAACACACACACACACCCATATATATA [CACACA_site8512] | 10.2 ± 0.3
TCGAACGTATCATGTGTACACACAAATTGTTTTTTT [CACACA_site8623] | 11.6 ± 0.86
AGTATGTAAATGTGCCATATATATATTAAATACATA [CACACA_negctrl_site14] | 10.1 ± 0.23
TATGTGTGCAAAAACTGTACACATTAAAGGTATATA [XGTACX_site7627] | 11.7 ± 1.1
TAAGCCAAGGGATAAATAAAATAACAAAATGAAATC [GTGCAC_negctrl_site601] | 9.66 ± 0.36
AATAAAAATAATGAATGTACATATATATATACAATA [XGTACX_site3342] | 10.9 ± 0.4
TATATATCCATGTGTACACACAAAAAAAAATAAAGT [CACACA_site7107] | 11.7 ± 0.93
ATATATATTAACAATACACACGTGTATACCTTATTG [CACACA_site5258] | 10.5 ± 0.22
AAATTATTTCTTTGCGCATGTAGCTTTTATACTATT [TGCATGCA_site819] | 9.98 ± 0.16
TTATGTTCTTTAAAACCACACACCCCCCAACCCCCC [CACACA_site8742] | 11.6 ± 0.87
TTTGTTGGTATGGTTACACACATTTAGGAAATAAAA [CACACA_site1411] | 10.4 ± 0.34
GTTTATGTATTATTATGTACGTATCATAATATATAT [XGTACX_site2385] | 11.5 ± 0.82
TTCATATGGAATAAAAGTACGTATTAAAACAATTTT [XGTACX_site8742] | 11.1 ± 0.59
ATTTTTCTAAAATACTGTACAAAGGTGCATAAAAAG [XGTACX_site4425] | 11 ± 0.64
TCATATATATTATACACACACATATATAAATATATA [CACACA_site967] | 10 ± 0.23
TTTATTTTTCATTGGGGTACACAAGTTTATTTTTGA [XGTACX_site4262] | 11.7 ± 0.86
TATGTGCATATAAACTCACACATTGTATATTACATG [CACACA_site6106] | 10.14 ± 0.035
AATTATTTTAAATATTGTACTATTACAGAATGGTGT [XGTACX_site5693] | 11 ± 0.56
